From PubChem BioAssay (Tox21)
Records with an inconclusive call do not appear. Activity calls are given as the source filed them. Unless noted, calls follow the shape of the dose curve; as a rule, active = well fitted curve in the direction sought with a large enough effect in the repeat runs; inconclusive = weak or mixed curves; inactive = no such curve, though single readings can be large; an effect the other way counts as inactive or inconclusive.

Experiments:
[1] = target: Retinoic acid receptor RXR-alpha (Homo sapiens) (UniProt P19793); assay: qHTS assay to identify small molecule agonists of the RXR signaling pathway (AID 1159527; calls by dose curve; also: nearly all actives have a fitted effect of over 35% in size)
In short: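 GeneBLAzer RXR-alpha-UAS-bla HEK 293T cells in 2% charcoal-stripped FBS medium were exposed to compounds for 16 hr at 37 C in agonist mode. Beta-lactamase reporter read as 460/530 nm FRET ratio after 2 hr substrate loading.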

[2] = qHTS assay to identify small molecule antagonists of the retinoid acid receptor (RAR) signaling pathway - cell viability counter screen (AID 1159551); also: nearly all actives have a fitted effect of over 35% in size
In short: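 Luminescent ATP quantitation (CellTiter-Glo) gave cell viability in C3RL4 cells exposed to test chemicals for 6 h at 37 C alongside 1 uM final retinol.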

[3] = qHTS assay to identify small molecule antagonists of the estrogen related receptor (ERR) signaling pathway from Tox21 library - cell viability counter screen (AID 1224834); also: nearly all actives have a fitted effect of over 30% in size
In short: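 Fluorescence from CellTiter-Fluor gives the viability read-out, taken 30 min after reagent addition. Before that, ERR cells seeded 6 h earlier were incubated with compounds for 17.5 h at 37 C.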

[4] = target: Luciferin 4-monooxygenase (Photinus pyralis) (UniProt P08659); assay: qHTS assay to identify small molecule inhibitors of firefly luciferase (AID 1224835); also: series mostly up to about 120 µM; nearly all actives have a fitted effect of over 25% in size
In short: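 Biochemical qHTS: compounds run as interplate titrations against purified firefly enzyme, with D-luciferin and ATP each at its KM concentration. Light output recorded by CCD imaging.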

[5] = qHTS assay to identify small molecule agonists of the constitutive androstane receptor (CAR) signaling pathway - cell viability counter screen (AID 1224836); also: series mostly up to about 92 µM; nearly all actives have a fitted effect of over 45% in size
In short: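 HepG2 cells stably carrying hCAR and a CYP2B6-2.2kb reporter; 15-concentration compounds plus PK11195 (final 0.75 uM), 23 hr at 37 C/5% CO2. Viability read by CellTiter-Fluor fluorescence.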

[6] = qHTS assay to identify small molecule antagonists of the constitutive androstane receptor (CAR) signaling pathway - cell viability counter screen (AID 1224837); also: series mostly up to about 92 µM; nearly all actives have a fitted effect of over 45% in size
In short: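 HepG2-CYP2B6-hCAR cells, 2500/well, 4 hr pre-incubation; compound titration, 15 conc.; CITCO 50 nM final; 23 hr, 37 C/5% CO2; CellTiter-Fluor, fluorescence intensity.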

[7] = target: Nuclear receptor subfamily 1 group I member 3 (Homo sapiens) (UniProt Q14994); assay: qHTS assay to identify small molecule antagonists of the constitutive androstane receptor (CAR) signaling pathway (AID 1224838);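 also: HepG2 cells stably expressing hCAR with CYP2B6 luciferase reporter stimulated by CITCO; nearly all actives have a fitted effect of over 40% in size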
In short: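 HepG2-CYP2B6-hCAR cells; 4 h pre-incubation; cpd (15 conc) + CITCO 50 nM final; 24 h, 37 C/5% CO2; ONE-Glo, luminescence.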

[8] = qHTS assay to identify small molecule antagonists of the estrogen related receptor signaling pathway with the pleiotropic PPARgamma coactivator (PGC) from Tox21 10K library - cell viability counter screen (AID 1224840; active = well fitted cell-killing curve with a large enough effect in the repeat runs, not every such curve was filed as active; also: nearly all actives have a fitted effect of over 40% in size)
In short: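 PGC/ERR cells, 2,000/well; 6 h pre-incubation 37 C/5% CO2; cpd in DMSO via pin tool; 17.5 h 37 C; CellTiter-Fluor, 30 min; fluorescence.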

[9] = qHTS assay to identify small molecule antagonists of the estrogen related receptor signaling pathway with the pleiotropic PPARgamma coactivator (PGC) from Tox21 10K library (AID 1224841; call rule not given here; also: series mostly up to about 92 µM; actives are mostly falling curves and most rising ones were filed inactive; nearly all actives have a fitted effect of over 50% in size)
In short: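 PGC/ERR cell line, 2,000 cells/well; 6 h pre-incubation 37 C/5% CO2; compounds (DMSO) pinned in; 18 h, 37 C; One-Glo, 30 min RT; luminescence.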

[10] = qHTS assay to identify small molecule agonists of the estrogen related receptor signaling pathway with the pleiotropic PPARgamma coactivator (PGC) from Tox21 10K library (AID 1224842); also: nearly all actives have a fitted effect of over 15% in size
In short: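 PGC/ERR reporter cell line, 2,000 cells per well, incubated 6 h at 37 C before 23 nL compound in DMSO was added. After 18 h at 37 C, One-Glo luminescence read following 30 min at room temperature.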

[11] = qHTS assay to identify small molecule agonists of the hypoxia (HIF-1) signaling pathway - cell viability counter screen (AID 1224844; calls by dose curve; also: nearly all actives have a fitted effect of over 50% in size)
In short: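 ME-180 HRE-bla cells, 2,000/well, 0.5% dialyzed FBS; 5 hr settle, 17 hr compound at 37C/5% CO2; CCF4-AM reporter read first, then CellTiter-Glo luminescence after 30 min RT.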

[12] = qHTS assay to identify small molecule agonists of H2AX (AID 1224845; active = well fitted activation curve with a large enough effect in the signal ratio in the repeat runs, not every such curve was filed as active; the % refers to the signal ratio)
In short: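 Wild-type CHO-K1 cells, plated overnight, exposed 3hr at 37C to 15 concentrations (0.76% DMSO final). Lysed, then HTRF anti-pH2AX (S139) cryptate and anti-H2AX-d2 antibodies, 24 hr room temperature; 665/620 nm emission read.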

[13] = target: Thyrotropin receptor (Homo sapiens) (UniProt P16473); assay: qHTS assay to identify small molecule agonists of the thyroid stimulating hormone receptor (TSHR) signaling pathway (AID 1224843; calls by dose curve; also: nearly all actives have a fitted effect of over 45% in size)
In short: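 TSHR-HEK293 cells in agonist mode, 30 min room-temperature step, then cAMP measured by competitive HTRF (cAMP-d2 with anti-cAMP cryptate) after 1 h at room temperature. Tested at 15 concentrations in triplicate.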

[14] = qHTS assay to identify small molecule antagonists of the estrogen related receptor (ERR) signaling pathway (AID 1224819;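 also: luminescence from an ERR-driven luciferase reporter measured with One-Glo reagent; series mostly up to about 46 µM; nearly all actives have a fitted effect of over 50% in size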)
In short: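 Seed ERR cells 2,000/well; rest 6 h at 37 C/5% CO2; pin compounds in DMSO; incubate 18 h at 37 C; add One-Glo; wait 30 min at room temperature; measure luminescence.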

[15] = qHTS assay to identify small molecule agonists of the estrogen related receptor (ERR) signaling pathway (AID 1224820)
In short: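 Cells: ERR line from NTP, 2,000/well. Pre-incubation 6 h, 37 C/5% CO2. Compound (DMSO) pin transfer, 18 h 37 C. One-Glo, 30 min RT, luminescence.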

[16] = qHTS assay to identify small molecule agonists of the estrogen related receptor signaling pathway with the pleiotropic PPARgamma coactivator (PGC) (AID 1224823)
In short: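 Steps: plate PGC/ERR cells at 2,000 cells/well; incubate 6 h, 37 C/5% CO2; pin-transfer compounds (DMSO); incubate 18 h, 37 C; add One-Glo; 30 min RT; read luminescence.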

[17] = target: Nuclear receptor subfamily 1 group I member 3 (Homo sapiens) (UniProt Q14994); assay: qHTS assay to identify small molecule agonists of the constitutive androstane receptor (CAR) signaling pathway (AID 1224839);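 also: HepG2 cells stably carrying human CAR and a CYP2B6 luciferase reporter; series mostly up to about 92 µM; nearly all actives have a fitted effect of over 15% in size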
In short: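 HepG2 cells stably co-transfected with hCAR and a CYP2B6-2.2kb luciferase reporter; compounds at 15 concentrations with 0.75 uM PK11195 present. After 24 hr at 37 C, luciferase read by ONE-Glo luminescence.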

[18] = qHTS assay to identify small molecule antagonists of the retinoic acid receptor (RAR) signaling pathway (AID 1159552; also: nearly all actives have a fitted effect of over 50% in size)
In short: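 Retinol signaling pathway inhibitors screened in C3RL4 RARE-luciferase reporter cells seeded overnight at 37 C, then compounds added with 1 uM (final) retinol as pathway substrate. After 6 hr at 37 C, luciferase luminescence read after 30 min at room temperature.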

[19] = qHTS assay to identify small molecule agonists of the retinoic acid receptor (RAR) signaling pathway (AID 1159553)
In short: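 Luminescence from a RARE-driven luciferase reporter in C3RL4 cells served as the read-out, measured after 30 min with detection reagent at room temperature. Compounds in DMSO were applied for 6 hr at 37 C following overnight seeding.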
% is scaled to controls: 0 for no effect and ±100 for the full control effect.

Sequence of Nuclear receptor subfamily 1 group I member 3 (Homo sapiens) (Q14994 whole entry, looked up): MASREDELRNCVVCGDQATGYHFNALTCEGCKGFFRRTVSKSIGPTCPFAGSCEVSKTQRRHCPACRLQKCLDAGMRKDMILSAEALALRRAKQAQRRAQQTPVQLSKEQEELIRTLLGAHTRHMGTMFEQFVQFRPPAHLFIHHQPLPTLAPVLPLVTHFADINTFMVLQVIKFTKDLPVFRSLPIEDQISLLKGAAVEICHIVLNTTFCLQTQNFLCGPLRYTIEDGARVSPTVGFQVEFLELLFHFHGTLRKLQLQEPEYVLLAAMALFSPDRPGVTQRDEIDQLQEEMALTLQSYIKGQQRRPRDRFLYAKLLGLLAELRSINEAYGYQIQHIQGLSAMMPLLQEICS
Sequence of Thyrotropin receptor (Homo sapiens) (P16473 whole entry, looked up): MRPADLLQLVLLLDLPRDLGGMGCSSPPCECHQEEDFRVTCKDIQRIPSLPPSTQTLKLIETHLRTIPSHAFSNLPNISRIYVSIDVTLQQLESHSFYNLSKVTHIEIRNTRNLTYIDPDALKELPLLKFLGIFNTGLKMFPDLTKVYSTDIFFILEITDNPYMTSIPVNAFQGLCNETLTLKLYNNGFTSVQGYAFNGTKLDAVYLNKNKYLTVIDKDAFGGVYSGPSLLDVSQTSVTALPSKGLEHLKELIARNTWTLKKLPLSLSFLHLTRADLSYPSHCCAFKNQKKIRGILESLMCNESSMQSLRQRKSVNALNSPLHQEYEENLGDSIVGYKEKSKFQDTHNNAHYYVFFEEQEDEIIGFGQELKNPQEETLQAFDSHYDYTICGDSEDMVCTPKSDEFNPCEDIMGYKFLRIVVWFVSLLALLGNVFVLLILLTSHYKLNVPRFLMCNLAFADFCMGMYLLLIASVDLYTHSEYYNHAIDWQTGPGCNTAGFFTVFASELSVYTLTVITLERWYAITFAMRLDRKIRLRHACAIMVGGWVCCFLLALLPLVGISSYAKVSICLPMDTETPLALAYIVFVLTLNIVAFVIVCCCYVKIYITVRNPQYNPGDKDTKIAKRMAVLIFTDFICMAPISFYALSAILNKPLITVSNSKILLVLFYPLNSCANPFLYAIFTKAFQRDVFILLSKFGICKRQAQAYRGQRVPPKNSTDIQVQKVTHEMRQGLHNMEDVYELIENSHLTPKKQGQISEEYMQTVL
Sequence of Luciferin 4-monooxygenase (Photinus pyralis) (P08659 whole entry, looked up): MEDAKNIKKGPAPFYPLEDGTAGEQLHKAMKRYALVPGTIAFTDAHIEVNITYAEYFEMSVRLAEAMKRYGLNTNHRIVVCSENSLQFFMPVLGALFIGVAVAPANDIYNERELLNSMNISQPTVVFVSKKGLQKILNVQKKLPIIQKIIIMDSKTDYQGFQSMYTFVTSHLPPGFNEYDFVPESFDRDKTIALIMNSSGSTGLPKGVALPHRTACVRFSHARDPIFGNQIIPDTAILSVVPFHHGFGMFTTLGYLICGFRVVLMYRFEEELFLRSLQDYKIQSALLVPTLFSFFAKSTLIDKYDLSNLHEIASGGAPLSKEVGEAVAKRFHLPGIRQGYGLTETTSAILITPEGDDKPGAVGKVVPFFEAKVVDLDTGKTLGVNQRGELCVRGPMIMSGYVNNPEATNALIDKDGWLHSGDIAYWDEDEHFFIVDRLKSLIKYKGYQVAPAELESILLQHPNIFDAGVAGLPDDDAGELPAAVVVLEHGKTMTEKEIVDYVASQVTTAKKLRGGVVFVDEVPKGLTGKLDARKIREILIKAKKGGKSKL
Sequence of Retinoic acid receptor RXR-alpha (Homo sapiens) (P19793 whole entry, looked up): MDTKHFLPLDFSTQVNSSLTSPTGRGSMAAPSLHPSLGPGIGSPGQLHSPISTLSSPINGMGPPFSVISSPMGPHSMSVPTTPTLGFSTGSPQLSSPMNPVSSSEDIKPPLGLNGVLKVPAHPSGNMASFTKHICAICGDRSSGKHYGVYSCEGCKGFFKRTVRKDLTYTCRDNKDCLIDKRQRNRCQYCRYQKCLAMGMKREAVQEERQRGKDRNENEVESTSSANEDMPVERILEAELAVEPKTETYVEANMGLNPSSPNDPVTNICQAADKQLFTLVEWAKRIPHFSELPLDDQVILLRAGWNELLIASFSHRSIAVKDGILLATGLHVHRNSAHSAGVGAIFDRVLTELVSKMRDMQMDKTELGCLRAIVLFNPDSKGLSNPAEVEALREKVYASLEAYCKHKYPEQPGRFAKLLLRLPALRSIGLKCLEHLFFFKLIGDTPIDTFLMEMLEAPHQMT

CCCCN
inactive: Potency [1] | outcome [2] | Potency [3] | Potency [4] | Potency [5] | Potency [6] | outcome [7] | outcome [8] | Potency [9] | outcome [10] | outcome [11] | outcome [12]

CCc1ccc(C=O)cc1
inactive: Potency [1] | outcome [2] | Potency [4] | Potency [5] | Potency [6] | outcome [7] | outcome [8] | Potency [9] | outcome [10] | Potency [13] | outcome [11] | outcome [12]

CN1CCN(CC(=O)N2c3ccccc3C(=O)Nc3cccnc32)CC1
inactive: activation [1] 4.73% [at 6.98 µM] | activity change, negative = cytotoxicity [2] 0.488% [at 8.39 µM] | outcome [14] | outcome [15] | outcome [16] | viability change, negative = cytotoxic [3] 2.62% [at 8.39 µM] | activity change, negative = inhibition [4] 1.23% [at 10.5 µM] | viability change, negative = cytotoxic [5] -1.77% [at 8.39 µM] | activity change, negative = cytotoxicity [6] 7.37% [at 8.39 µM] | activity, negative = inhibition [7] -1.39% [at 8.39 µM] | viability change, negative = cytotoxic [8] 8.41% [at 8.39 µM] | activity, negative = inhibition [9] 2.2% [at 8.39 µM] | activation [10] 0.61% [at 8.39 µM] | activation [13] 3.54% [at 8.39 µM] | activity change, negative = cytotoxicity [11] 0.9% [at 6.97 µM] | activation (H2AX phosphorylation) [12] 2.24% [at 14 µM]

CC(C)CCCC(C)(C)O
inactive: Potency [1] | Potency [3] | Potency [4] | Potency [5] | Potency [6] | outcome [7] | outcome [8] | Potency [13] | outcome [12]

C[Si](C)(C)C
inactive: Potency [1] | outcome [2] | Potency [3] | Potency [4] | Potency [5] | Potency [6] | outcome [7] | Potency [17] | outcome [8] | Potency [9] | outcome [10] | Potency [13] | outcome [11] | outcome [12]

CN1C(C)(C)CCCC1(C)C
inactive: Potency [1] | outcome [2] | Potency [3] | Potency [4] | Potency [5] | Potency [6] | outcome [8] | Potency [13] | outcome [11] | outcome [12]

C=CC(OCC)OCC
inactive: Potency [1] | outcome [2] | outcome [18] | Potency [3] | Potency [4] | Potency [5] | Potency [6] | outcome [7] | outcome [12]

CCCCNC1CC(C)(C)NC(C)(C)C1
inactive: Potency [1] | outcome [2] | Potency [3] | Potency [5] | Potency [6] | outcome [7] | Potency [9] | outcome [10] | Potency [13] | outcome [12]

C=COCCOCCOCCOC=C
inactive: Potency [1] | outcome [2] | Potency [3] | Potency [4] | Potency [5] | Potency [6] | outcome [7] | outcome [8] | Potency [13] | outcome [11] | outcome [12]

O=C(NCCc1c[nH]c2ccccc12)c1cccnc1
inactive: Potency [1] | outcome [2] | outcome [18] | Potency [3] | Potency [6] | outcome [8] | Potency [13] | outcome [12]

CCCC(=O)C(C)=O
inactive: Potency [1] | outcome [2] | Potency [3] | Potency [4] | Potency [5] | Potency [6] | outcome [7] | Potency [17] | outcome [8] | Potency [9] | outcome [10] | Potency [13] | outcome [12]

O=C(NCC(O)CO)c1c(I)c(C(=O)NCC(O)CO)c(I)c(N(CCO)C(=O)CO)c1I (configuration not stated)
inactive: Potency [1] | outcome [2] | outcome [18] | Potency [5] | Potency [6] | outcome [7] | Potency [17] | Potency [13] | outcome [11] | outcome [12]

CCN(CC)CC(=O)Nc1c(C)cccc1C
inactive: Potency [1] | outcome [2] | Potency [19] | outcome [14] | outcome [15] | outcome [16] | Potency [3] | Potency [5] | Potency [6] | outcome [8] | Potency [9] | outcome [10] | outcome [11]

NS(=O)(=O)c1ccc(NC(=O)CCC(=O)O)cc1
inactive: Potency [1] | outcome [2] | Potency [4] | Potency [5] | Potency [6] | outcome [7] | Potency [13] | outcome [11] | outcome [12]

Cc1ccc2c(c1)OCC(=O)CO2
inactive: Potency [1] | outcome [2] | outcome [18] | Potency [4] | Potency [5] | Potency [6] | outcome [7] | Potency [17] | outcome [8] | Potency [9] | outcome [11] | outcome [12]

O=C(O)c1cc(Cl)cc([N+](=O)[O-])c1Cl
inactive: Potency [1] | outcome [2] | outcome [18] | Potency [3] | Potency [4] | Potency [5] | Potency [6] | outcome [7] | outcome [8] | Potency [9] | outcome [10] | Potency [13] | outcome [11] | outcome [12]
